Activity calls are given as the source filed them. The calls were made as follows: active = hit-call score of the fitted dose curve at least 0.9, where 1 is the maximum; inactive = score below 0.9.

14 molecules from PubChem BioAssay (EPA / NIEHS) can be followed below.

The nature of assay [1]: ATG_CRE_CIS: Attagene CIS-FACTORIAL HepG2 Assay for human cAMP Responsive Element (CRE) binding protein 3 (AID 2282926). As to conditions: HepG2 CRE cis-reporter, Attagene multiplexed mRNA; actives raise or lower the signal. In short, it runs like this:
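HepG2 cells transiently transfected with cis-element-driven multiple reporter transcription units; CRE reporter mRNA measured 24 h after dosing by RT-PCR, 6-FAM labelling, HpaI digestion and capillary electrophoresis. Bidirectional fit versus DMSO baseline.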

Assay [2] concerns the target CCAAT/enhancer-binding protein beta (Homo sapiens) (UniProt P17676). The assay is described as follows: ATG_C_EBP_CIS: Attagene CIS-FACTORIAL HepG2 Assay for human CCAAT/Enhancer Binding Protein (C/EBP) beta (AID 2282927). The settings on record: HepG2 Attagene cis-factorial transcription factor reporter; actives raise or lower the signal. In outline:
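Changes in reporter mRNA, rather than exogenous chimeric receptor activity, reflect native C/EBP signalling in transfected HepG2 cells dosed for 24 h; transcripts are detected by RT-PCR and capillary electrophoresis.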

Assay [3] can be described thus: ATG_CMV_CIS: Attagene CIS-FACTORIAL HepG2 Assay for human CMV (Internal Marker) (AID 2282928).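 Also: endpoint acts as a background internal control marker rather than a target.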 The settings on record: HepG2 CMV promoter reporter, transcription factor profiling; actives raise or lower the signal. In short, it runs like this: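 After transient transfection of HepG2 with reporter transcription units driven by cis-regulatory promoters, cells receive test chemical for 24 h. Labeled reporter amplicons, digested with HpaI, are sized and quantified by capillary electrophoresis against DMSO.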

The nature of assay [4]: ATG_DR4_LXR_CIS: Attagene CIS-FACTORIAL HepG2 Assay for human Liver X Receptor (LXR), DR4 submotif (AID 2282929). As to conditions: HepG2 Attagene DR4 cis-reporter, mRNA transcription; actives raise or lower the signal. In outline: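 Endogenous factor activity at a DR4 cis-element is read as reporter mRNA in transiently transfected HepG2 cells. Exposure lasts 24 h; transcripts are amplified, fluorescently labelled and sized by capillary electrophoresis, with DMSO as baseline.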

For assay [5], the target named is Aryl hydrocarbon receptor (Homo sapiens) (UniProt P35869). The assay is described as follows: ATG_Ahr_CIS: Attagene CIS-FACTORIAL HepG2 Assay for human Aryl Hydrocarbon Receptor (Ahr) (AID 2282930). As to conditions: HepG2 AhR cis-factorial reporter transcription; actives raise or lower the signal. In short, it runs like this: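 HepG2, transient MRTU (cis) transfection, 24 h exposure. RNA → cDNA → PCR → 6-FAM primer extension → HpaI 2 h 37 C → CE. Fit: bidirectional, DMSO baseline.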

Assay [6] is described as follows: ATG_AP_1_CIS: Attagene CIS-FACTORIAL HepG2 Assay for human Activator Protein 1 (AP-1) (AID 2282931). The settings on record: HepG2 Attagene cis-factorial AP-1 reporter mRNA; actives raise or lower the signal. In short, it runs like this: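 Fluorescence of labelled PCR fragments separated by capillary electrophoresis gives reporter mRNA levels. HepG2 with transfected cis-regulated reporter units, 24 h exposure; DMSO serves as baseline for bidirectional curve fits.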

Assay [7] is described as follows: ATG_AP_2_CIS: Attagene CIS-FACTORIAL HepG2 Assay for human Activator Protein 2 (AP-2) (AID 2282932). The settings on record: HepG2 AP-2 cis-reporter, Attagene transcription factor profiling; actives raise or lower the signal. In short, it runs like this: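 HepG2, transient MRTU transfection, cis-regulated reporters; 24 h compound exposure; RNA isolated, RT-PCR, 6-FAM labelling, HpaI digest, CE fluorescence. DMSO = negative control/baseline, bidirectional fit.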

The nature of assay [8]: ATG_BRE_CIS: Attagene CIS-FACTORIAL HepG2 Assay for human Bone Morphogenetic Protein (BMP) Response Element (BRE) (AID 2282933). As to conditions: HepG2 BMP response element reporter, Attagene transcription factor profiling; actives raise or lower the signal. In short, it runs like this:
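After a 24 h chemical treatment, transiently transfected HepG2 cells were lysed for RNA; reporter transcripts were quantified by fluorescent RT-PCR and capillary electrophoresis, normalised to DMSO.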

Sequence of CCAAT/enhancer-binding protein beta (Homo sapiens) (P17676 whole entry, looked up): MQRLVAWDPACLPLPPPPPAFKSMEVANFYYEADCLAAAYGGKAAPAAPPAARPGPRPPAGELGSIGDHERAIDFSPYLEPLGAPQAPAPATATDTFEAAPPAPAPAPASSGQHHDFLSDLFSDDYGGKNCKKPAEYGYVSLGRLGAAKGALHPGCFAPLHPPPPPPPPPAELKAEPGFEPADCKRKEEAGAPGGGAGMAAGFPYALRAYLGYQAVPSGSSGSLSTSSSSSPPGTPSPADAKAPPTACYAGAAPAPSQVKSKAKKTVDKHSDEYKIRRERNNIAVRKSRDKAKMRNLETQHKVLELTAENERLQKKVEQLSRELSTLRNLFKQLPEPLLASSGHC
Sequence of Aryl hydrocarbon receptor (Homo sapiens) (P35869 whole entry, looked up): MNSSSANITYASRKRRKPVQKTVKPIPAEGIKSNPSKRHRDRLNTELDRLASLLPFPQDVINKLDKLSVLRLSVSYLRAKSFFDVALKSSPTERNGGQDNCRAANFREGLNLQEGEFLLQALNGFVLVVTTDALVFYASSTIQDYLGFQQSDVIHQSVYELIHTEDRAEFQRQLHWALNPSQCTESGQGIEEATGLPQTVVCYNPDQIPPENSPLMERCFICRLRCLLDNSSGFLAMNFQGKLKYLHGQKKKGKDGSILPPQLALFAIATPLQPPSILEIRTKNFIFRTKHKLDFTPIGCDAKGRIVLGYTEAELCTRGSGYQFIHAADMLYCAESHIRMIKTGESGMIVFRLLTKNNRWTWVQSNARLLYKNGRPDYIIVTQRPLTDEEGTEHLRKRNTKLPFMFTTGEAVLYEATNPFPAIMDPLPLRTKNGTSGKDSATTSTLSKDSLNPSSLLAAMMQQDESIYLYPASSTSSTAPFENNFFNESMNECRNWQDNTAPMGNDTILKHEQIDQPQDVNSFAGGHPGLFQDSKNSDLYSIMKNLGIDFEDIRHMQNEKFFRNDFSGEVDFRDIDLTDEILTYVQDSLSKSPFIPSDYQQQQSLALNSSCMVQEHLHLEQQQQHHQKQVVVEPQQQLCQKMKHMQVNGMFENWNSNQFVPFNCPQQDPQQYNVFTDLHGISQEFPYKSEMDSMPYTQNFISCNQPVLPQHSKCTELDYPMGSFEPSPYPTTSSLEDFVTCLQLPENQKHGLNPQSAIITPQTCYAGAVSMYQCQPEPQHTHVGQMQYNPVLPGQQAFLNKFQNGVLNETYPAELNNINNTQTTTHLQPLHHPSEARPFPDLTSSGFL

Regarding `CCc1cccc(O)c1`, the molecule was called inactive in assay [1], in assay [2], in assay [3], in assay [4], in assay [5] and in assay [6]. Besides, the result in assay [7] and in assay [8] was inactive.
Consider `C1CCCNCC1`, for which the molecule was called inactive in assay [1], in assay [2], in assay [3], in assay [4], in assay [6] and in assay [7]. In assay [8], the result was inactive. The half-maximal activity concentration (AC50) (as a rule, the concentration at which the activity in the assay is half-maximal) in assay [5] was 62.5 µM (active).
Turning to `O=S(=O)(O)c1cc(S(=O)(=O)O)c2c(N=Nc3ccccc3)c(O)ccc2c1`, the molecule was classed as inactive in assay [1], in assay [2], in assay [3], in assay [4], in assay [5] and in assay [6]. The result in assay [7] and in assay [8] was inactive.
As for `CCCC1CCC(=O)CC1`, the molecule was called inactive in assay [1], in assay [2], in assay [3], in assay [4], in assay [6] and in assay [7]. In assay [8], the result was inactive. Moreover, in assay [5], the AC50 was 44.4 µM (active).
On to `CC(C)(O)C(=O)c1ccc(OCCO)cc1`, for which the call in assay [1], in assay [2], in assay [3], in assay [4], in assay [5] and in assay [6] was inactive. The molecule was called inactive in assay [7] and in assay [8].
Take `CC(=O)CCC(=O)O`: the outcome in assay [1], in assay [2], in assay [3], in assay [4], in assay [5] and in assay [6] was inactive. In addition, the outcome in assay [7] and in assay [8] was inactive.
For the molecule `CC(=O)c1ccc2ccccc2c1`, the outcome in assay [1], in assay [2], in assay [3], in assay [4], in assay [6] and in assay [7] was inactive. Moreover, the outcome in assay [8] was inactive. Besides, in assay [5], the AC50 is 3.53 µM (active).
In the case of `CCCCCCCCCCCCN1CCOCC1`, the outcome in assay [1], in assay [2], in assay [5] and in assay [7] was inactive. Moreover, the AC50 in assay [3] is 44.8 µM (active); in assay [4], 60.5 µM (active); in assay [6] it was 51.8 µM (active); in assay [8] it was 47.7 µM (active).
Consider `CC(=O)OC(C)(C)C`, for which the outcome in assay [1], in assay [2], in assay [3], in assay [4], in assay [5] and in assay [6] was inactive. Besides, the call in assay [7] and in assay [8] was inactive.
Consider `Cc1cc(O)c(C)c(C)c1O`, for which the result in assay [1], in assay [2], in assay [4], in assay [6] and in assay [7] was inactive. Further, the AC50 was 18.5 µM (active) in assay [3], 17.8 µM (active) in assay [5] and 52.8 µM (active) in assay [8].
`CN(C)CCC=C1c2ccccc2CCc2ccccc21`: the AC50 was 33.4 µM (active) in assay [1], 27 µM (active) in assay [4] and 61.2 µM (active) in assay [6]. Further, the outcome in assay [2], in assay [3], in assay [5], in assay [7] and in assay [8] was inactive.
Turning to `CCCC(O)C(CC)CO` (configuration not stated), the call in assay [1], in assay [2], in assay [3], in assay [4], in assay [5] and in assay [6] was inactive. In addition, the molecule was called inactive in assay [7] and in assay [8].
For `O=S1(=O)CC(Cl)(Cl)C(Cl)(Cl)C1`, the result in assay [1], in assay [2], in assay [5], in assay [6], in assay [7] and in assay [8] was inactive. Besides, the half-maximal activity concentration (AC50) in assay [3] was 2.22 µM (active); in assay [4] it was 2.41 µM (active).
For the molecule `CCCCCC#CC(=O)OC`, the result in assay [1], in assay [2], in assay [3], in assay [4], in assay [5] and in assay [6] was inactive. The result in assay [7] and in assay [8] was inactive.
